Screening results deposited in PubChem by National Center for Advancing Translational Sciences (NCATS).
An excerpt weighted towards active compounds, which were near 19% of everything screened.
DT40 TDP1 no CPT = qHTS for Inhibitors of human tyrosyl-DNA phosphodiesterase 1 (TDP1): qHTS in cells in absence of CPT | DT40 Tdp1-/- hTDP1 cells, no CPT, ATP luminescence, 48 h | Potency, µM (top dose mostly 46.2 µM), hits mostly inhibitors | AID 686978, 2013 | hit rate 15% among 420,000; note: nearly all actives have a fitted effect of over 55% in size
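Readout: luminescence from CellTiter-Glo after 30 min in the dark at RT. Cells: DT40 Tdp1-/- with stable hTDP1, 400/well. Exposure: compounds alone, ≥48 hr, 37 °C.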
TDP1 cell CPT = qHTS for Inhibitors of human tyrosyl-DNA phosphodiesterase 1 (TDP1): qHTS in cells in presence of CPT. chicken DT40 Tdp1-/-;hTDP1 cells + 20 nM CPT, ATP luminescence, 48 h. Potency, µM (titrated, usually from 46.2 µM), usual class: inhibitors. hit rate 12% among 420,000. AID 686979, 2013; note: nearly all actives have a fitted effect of over 55% in size
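Cell growth measured by CellTiter-Glo luminescence after a minimum 48 h, 37 C compound exposure with 20 nM CPT in Tdp1-knockout DT40 cells stably expressing hTDP1, seeded 400/well; qHTS titration format.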
IL-1B inflam inh = qHTS for Inhibitors of Inflammasome Signaling: IL-1-beta AlphaLISA Primary Screen | hit rate 4.7% among 360,000 | activity change, % at 57.5 µM | THP-1 LPS/ATP IL-1B secretion, AlphaLISA, 16 h; active compounds read low; in the data active = activity change below about -50%; inconclusive = mostly about -30% to -49%
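Secreted IL-1B measured by AlphaLISA bead assay after 16 h compound exposure of THP-1 cells; compounds (final up to 57.5 uM) added 1 h before LPS (250 ng/mL) and ATP (1.25 mM) stimulation; lower signal means less secretion.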
TDP1 inh = qHTS Assay for Inhibitors of Tyrosyl-DNA Phosphodiesterase (TDP1); Tyrosyl-DNA phosphodiesterase 1 (Homo sapiens), Q9NUW8; recombinant TDP1, AlphaScreen DNA substrate cleavage; Potency, µM (series often up to 130 µM), usual class: inhibitors; hit rate 0.28% among 350,000; AID 485290, 2010; note: nearly all actives have a fitted effect of over 40% in size
Target sequence (Q9NUW8 whole entry, looked up): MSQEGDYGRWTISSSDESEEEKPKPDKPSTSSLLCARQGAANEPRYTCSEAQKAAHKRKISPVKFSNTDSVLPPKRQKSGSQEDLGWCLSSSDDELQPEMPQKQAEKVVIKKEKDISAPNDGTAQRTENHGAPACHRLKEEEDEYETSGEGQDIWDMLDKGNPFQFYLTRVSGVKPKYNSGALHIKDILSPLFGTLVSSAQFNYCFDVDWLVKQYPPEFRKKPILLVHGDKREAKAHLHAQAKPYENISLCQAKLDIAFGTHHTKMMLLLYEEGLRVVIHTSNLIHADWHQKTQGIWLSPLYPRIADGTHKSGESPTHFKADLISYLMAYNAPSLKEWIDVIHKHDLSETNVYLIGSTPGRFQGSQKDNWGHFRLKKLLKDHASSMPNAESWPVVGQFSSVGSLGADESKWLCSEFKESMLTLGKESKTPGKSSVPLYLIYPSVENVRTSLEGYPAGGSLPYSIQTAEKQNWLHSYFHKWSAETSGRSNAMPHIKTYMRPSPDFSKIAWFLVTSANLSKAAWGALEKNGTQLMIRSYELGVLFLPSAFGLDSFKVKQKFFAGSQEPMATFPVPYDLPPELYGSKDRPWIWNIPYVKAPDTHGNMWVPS
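Signal: AlphaScreen proximity between streptavidin donor and anti-FITC acceptor beads on intact substrate. Reaction: Tdp1 1 nM, substrate 15 nM final, 5 min RT after 15 min compound preincubation.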
Giardia killer = Small Molecules that selectively kill Giardia lamblia: qHTS. Giardia lamblia trophozoite viability. activity change, % at 7.66 µM, hits read low. hit rate 0.15% among 340,000. AID 540267, 2011; in the data active = activity change below about -80%; inconclusive = between about -30% and that limit;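 note: parasites exposed to compound for two days anaerobically before the ATP read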
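Anaerobic 48 hrs incubation at 37 deg C of 100 trophozoites/well with test compounds; ATPLite 1-Step luminescence, 15-30 min RT, reports cellular ATP as viability.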
ELG1 repair inh = qHTS screen for small molecules that inhibit ELG1-dependent DNA repair in human embryonic kidney (HEK293T) cells expressing luciferase-tagged ELG1. Potency, µM (titrated, usually from 46.1 µM), hits mostly inhibitors. hit rate 2.3% among 330,000. HEK293T ELG1-luciferase reporter, luminescence, 16 h; DNA damage induced by 5-fluorouridine; note: nearly all actives have a fitted effect of over 55% in size
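Cells (2,000 per well) received 5-fluorouridine plus test compound or DMSO and were incubated 16 hr at 37 °C, 5% CO2. Luciferase activity was read by luminescence 30 min after ONE-Glo addition; signal suppression marked inhibition of damage-induced ELG1 function.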
Large screens that a line does not name were inactive. Unless noted, calls come from the whole dose curve; as a rule, active = well fitted curve in the direction sought with a large enough effect; inconclusive = small, poorly fitted or top-dose-only effect, or another doubt; inactive = no such curve, though single readings can be large; an effect the other way counts as inactive or inconclusive.

CCN(Cc1nc2ccccc2c(=O)[nH]1)C(=O)c1cccc(OCc2c(C)noc2C)c1	DT40 TDP1 no CPT 16µM, TDP1 cell CPT inconclusive, ELG1 repair inh inconclusive
CCOC(=O)N1CCC(N2Cc3cccc(C(=O)N4CCN(C5CCCCC5)CC4)c3C2=O)CC1	none
Cc1ccc(C)c(N2CCN(C(=O)c3ccc(CS(=O)Cc4cccc(Cl)c4)o3)CC2)c1 (stereo not drawn)	TDP1 cell CPT inconclusive, IL-1B inflam inh -74.7
O=C(O)/C=C/c1ccc2c(-c3ccccc3)onc2c1	DT40 TDP1 no CPT inconclusive, TDP1 cell CPT inconclusive, ELG1 repair inh inconclusive
COc1cccc(/C=C2\C(=O)N(c3cccc(C)c3)C(=O)c3ccccc32)c1	DT40 TDP1 no CPT inconclusive, TDP1 cell CPT 26µM, IL-1B inflam inh inconclusive, ELG1 repair inh inconclusive
CN1CCc2c(c3ccccc3n2Cc2ccccc2)C1	DT40 TDP1 no CPT 18µM, TDP1 cell CPT 16µM
CCC(C)N(C)C1CCN(C(=S)Nc2cccc(SC)c2)CC1 (stereo not drawn)	none
Cc1nnc(NC(=O)CSc2nc3ccccc3o2)s1	DT40 TDP1 no CPT inconclusive, ELG1 repair inh inconclusive
Nc1nc(SCc2ccccc2)c2ncn(C3CCCCC3)c2n1	DT40 TDP1 no CPT 29.1µM, TDP1 cell CPT inconclusive, IL-1B inflam inh -78.5 (no result: TDP1 inh, ELG1 repair inh)
O=C(C1CCCN(Cc2ccccc2Cl)C1)N1CCCCC1 (stereo not drawn)	none (no result: TDP1 inh)
Nc1ncn(C(=S)Nc2ccccc2)n1	DT40 TDP1 no CPT 1.3µM, TDP1 cell CPT 1.16µM, IL-1B inflam inh inconclusive (no result: TDP1 inh, ELG1 repair inh)
COc1ccc(CN2C(=O)c3ccccc3C2=O)cc1	none (no result: TDP1 inh)
BrC(=C\c1ccccc1)/C=N/N1CCN(Cc2ccccc2)CC1	DT40 TDP1 no CPT 3.3µM, TDP1 cell CPT 1.8µM
CCCCOc1ccc(-c2cn3ccccc3n2)cc1[N+](=O)[O-]	DT40 TDP1 no CPT 25.9µM, TDP1 cell CPT inconclusive, ELG1 repair inh inconclusive
N#CC1=C(N)Oc2cc(N)ccc2C1c1ccsc1 (stereo not drawn)	none
Cc1[nH]nc2c1C(c1ccc(-c3ccccc3C#N)o1)C(C#N)=C(N)O2 (stereo not drawn)	DT40 TDP1 no CPT 21µM, TDP1 cell CPT 29µM, IL-1B inflam inh -56
CCCn1c(O)c(N=N)c2ccccc21	none
CN(CCOc1ccccc1)C(=O)c1cc(S(=O)(=O)N2CCCCC2)ccc1Cl	DT40 TDP1 no CPT inconclusive, TDP1 cell CPT inconclusive, IL-1B inflam inh -65
Cc1cc(C)nc(Nc2nc3ccccc3[nH]2)n1	ELG1 repair inh inconclusive
COc1cccc(N2CCN(C(=O)CNC(=O)c3sc4ccccc4c3Cl)CC2)c1	DT40 TDP1 no CPT inconclusive, TDP1 cell CPT inconclusive
O=C(OC1CCOC1=O)c1cc(Cl)ccc1[N+](=O)[O-] (stereo not drawn)	ELG1 repair inh inconclusive (no result: TDP1 inh)
COc1ccc(/C=C\C(=O)NCC(=O)N/N=C/c2ccc(O)cc2O)cc1	TDP1 cell CPT inconclusive (no result: TDP1 inh)
CCOC(=O)c1c(CC(C)C)csc1NC(=O)CCl	DT40 TDP1 no CPT 10.3µM, TDP1 cell CPT 13µM
Cc1c(C(=O)N2CCN(c3ccccc3)CC2)oc2c(F)cccc12	DT40 TDP1 no CPT inconclusive, TDP1 cell CPT inconclusive
CNC(=O)[C@H]1O[C@@H](n2cnc3c(N)ncnc32)[C@H](O)[C@H]1O	none (no result: DT40 TDP1 no CPT, TDP1 cell CPT, IL-1B inflam inh, Giardia killer, ELG1 repair inh)
